High-throughput results: PubChem, National Center for Advancing Translational Sciences (NCATS)
Most compounds without a hit are left out; they make up all but 1.7% or so of the library.
GLP1R inv ag: GLP-1 receptor (human) inverse agonism. P43220. HEK293 GLP-1R CRE-luciferase, luminescence, 24 h; GLP-1R form is constitutively active. Potency, µM (series often up to 38.3 µM), most hits filed as inhibitors. hit rate 1.6% among 410,000. AID 624417; note: nearly all actives have a fitted effect of over 55% in size
Target sequence (P43220 whole entry, looked up): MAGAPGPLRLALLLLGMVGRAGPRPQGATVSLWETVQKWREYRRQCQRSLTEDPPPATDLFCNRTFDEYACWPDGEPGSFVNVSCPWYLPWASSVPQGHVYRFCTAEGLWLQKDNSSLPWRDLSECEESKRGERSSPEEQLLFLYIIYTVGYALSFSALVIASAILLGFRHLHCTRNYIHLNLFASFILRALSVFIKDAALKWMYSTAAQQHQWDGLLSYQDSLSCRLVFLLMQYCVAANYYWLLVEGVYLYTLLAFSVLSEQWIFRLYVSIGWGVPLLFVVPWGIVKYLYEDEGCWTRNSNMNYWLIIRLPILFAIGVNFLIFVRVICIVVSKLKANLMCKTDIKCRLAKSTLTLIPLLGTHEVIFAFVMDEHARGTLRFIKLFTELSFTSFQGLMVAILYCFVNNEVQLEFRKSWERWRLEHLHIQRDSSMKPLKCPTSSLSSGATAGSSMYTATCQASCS
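Cells are plated, allowed 12 hours at 37 deg C, then treated with compounds for 24 hr before luciferase detection reagent is added and luminescence is read after 12 min at room temperature. The HEK293 line carries constitutively active GLP-1R with a cAMP-responsive reporter.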
GLP-1R agonist: activates the human GLP-1 receptor | P43220 | HEK293 GLP-1R CRE-luciferase, luminescence, 4-6 h; cells express a hypersensitive GLP-1R form | Potency, µM (titrated, usually from 45.6 µM), most hits filed as activators | hit rate 0.007% among 380,000 | AID 624172
GLP1R cytotox: cytotoxicity in counter-screen for GLP-1R inverse agonists; Potency, µM (top dose mostly 38.3 µM), usual class: inhibitors; HEK293 cAMP-luciferase reporter cells, luminescence, 24 h; AID 624418; hit rate 0.13% among 410,000;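 note: loss of luciferase light is scored as toxicity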
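Quantitative HTS format, 1536 wells, 200 cells/uL seeded. Compounds: 23 nL, 24 h, 37 °C. Detection: luciferase reagent, luminescence at 12 min RT; decreased signal taken as cytotoxic.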
A number is an active result. Calls come from the whole dose curve; as a rule, active = well fitted curve in the direction sought with a large enough effect; inconclusive = small, poorly fitted or top-dose-only effect, or another doubt; inactive = no such curve, though single readings can be large; an effect the other way counts as inactive or inconclusive.

For COc1ccc(C=C2C(=O)OC(C)(C)OC2=O)cc1OC the results were GLP1R inv ag inactive, GLP-1R agonist inactive and GLP1R cytotox inactive.
For CC(=O)N1CCN(C(=O)c2cc3ccccc3o2)CC1 the results were GLP1R inv ag inactive, GLP-1R agonist inactive and GLP1R cytotox inactive.
For Cc1ccc(S(=O)(=O)N(CC(=O)Nc2ccc(Cl)c([N+](=O)[O-])c2)C2CCCCC2)cc1 the results were GLP1R inv ag inconclusive, GLP-1R agonist inactive and GLP1R cytotox inactive.
COc1ccc(N(CC(=O)NC2CC3CCC2C3)S(=O)(=O)c2ccc(C)cc2)cc1OC (stereo not given) was read as GLP1R inv ag inactive, GLP-1R agonist inactive and GLP1R cytotox inactive.
Screening O=C(Cn1ncc(N2CCOCC2)c(Cl)c1=O)c1ccc(Cl)cc1 returned GLP1R inv ag inactive, GLP-1R agonist inactive and GLP1R cytotox inactive.
For Cc1cc(=O)[nH]c(SCC(=O)N2CCN(C(c3ccccc3)c3ccccc3)CC2)n1 the results were GLP1R inv ag 5.6µM, GLP-1R agonist inactive and GLP1R cytotox inactive.
For CCCC(c1nnnn1Cc1ccco1)N1CCN(c2ccccc2)CC1 (stereo not given) the results were GLP1R inv ag inactive, GLP-1R agonist inactive and GLP1R cytotox inactive.
`CCOC(=O)CCC(=O)OC1C(OC2C(C)C(OC3CC(C)(OC)C(O)C(C)O3)C(C)C(=O)OC(CC)C(C)(O)C(O)C(C)C(=O)C(C)CC2(C)O)OC(C)CC1N(C)C` (stereo not given) gave GLP-1R agonist inactive.
Screening CSCCC(C(=O)Nc1c(C)cccc1C)n1c(-c2ccc(C(F)(F)F)cc2)nc2ccccc21 (stereo not given) returned GLP1R inv ag inconclusive and GLP1R cytotox inactive.
COc1ccc(N(Cc2ccccc2)C(=O)c2nc(SC)ncc2Cl)cc1 was read as GLP1R inv ag 11µM and GLP1R cytotox inactive.
O=C1OC(c2ccccc2)(c2ccc(O)cc2)c2ccccc21 (stereo not given) was read as GLP1R inv ag inconclusive, GLP-1R agonist inactive and GLP1R cytotox inactive.
Cc1ccc(-c2cc(NC(=O)C(C)Oc3ccc(C)c(C)c3)on2)cc1 (stereo not given) was read as GLP1R inv ag inconclusive and GLP1R cytotox inactive.
`Cc1nc([N+](=O)[O-])cn1-c1ccc([N+](=O)[O-])cc1` gave GLP-1R agonist inactive.
For Cc1ccccc1-c1nc(CS(=O)(=O)CC(=O)Nc2cccc(C(F)(F)F)c2)c(C)o1 the results were GLP1R inv ag inactive, GLP-1R agonist inactive and GLP1R cytotox inactive.
Screening O=C1[C@@H]2Cc3c([nH]c4ccccc34)C(c3ccccc3)N2C(=O)CN1C1CCN(Cc2ccccc2)CC1 (stereo not given in full) returned GLP1R inv ag 2.2µM, GLP-1R agonist inactive and GLP1R cytotox inconclusive.
For COCCN1CCC(CNCc2cn(-c3cc(C)ccc3C)nc2-c2ccccc2)C1 (stereo not given) the results were GLP1R inv ag 2.82µM, GLP-1R agonist inactive and GLP1R cytotox inconclusive.
`COc1ccc(NC(=O)c2cc(-c3cc(F)ccc3OC)n[nH]2)cn1` gave GLP1R inv ag inconclusive, GLP-1R agonist inactive and GLP1R cytotox inactive.
For Cc1ccccc1N=Nc1ccc(O)c2ncccc12 the results were GLP1R inv ag inactive, GLP-1R agonist inactive and GLP1R cytotox inactive.
For Cc1cccc(N2CCN(C(=O)c3ccc(Cl)c(S(=O)(=O)N4CCc5ccccc5C4)c3)CC2)c1C the results were GLP1R inv ag 7.1µM, GLP-1R agonist inactive and GLP1R cytotox inactive.
CC1Cc2cc(/C=C3/SC(=S)NC3=O)ccc2O1 (stereo not given) was read as GLP1R inv ag inconclusive, GLP-1R agonist inactive and GLP1R cytotox 10µM.
Screening COc1cccc(C2c3[nH]c4ccccc4c3CCN2Cc2cccn2-c2ncccn2)c1 (stereo not given) returned GLP1R inv ag inconclusive, GLP-1R agonist inactive and GLP1R cytotox inactive.
For COc1cc(/C=C2/C(=O)NN(c3ccc(Cl)cc3)C2=O)cc(OC)c1O the results were GLP1R inv ag 4µM, GLP-1R agonist inactive and GLP1R cytotox inconclusive.
Cc1ccc(-c2nn(-c3ccccc3)cc2C(=O)N2CCN(C3CCS(=O)(=O)C3)CC2)cc1 (stereo not given) was read as GLP1R inv ag inactive, GLP-1R agonist inactive and GLP1R cytotox inactive.
Cc1cccc2nc(-c3ccco3)c(Nc3ccc4c(c3)OCO4)n12 was read as GLP1R inv ag 8.9µM, GLP-1R agonist inactive and GLP1R cytotox inactive.
For O=C(CSCc1nc2ccccc2[nH]1)Nc1ccc2ccccc2c1 the results were GLP1R inv ag inactive, GLP-1R agonist inactive and GLP1R cytotox inactive.
Screening Cn1nc(C(C)(C)C)cc1C(=O)N1CCCCC1c1cc(C(=O)Nc2cccc(C#N)c2)no1 (stereo not given) returned GLP1R inv ag 10µM, GLP-1R agonist inactive and GLP1R cytotox inactive.
Screening CC(=O)c1ccc(NC(=O)CSc2nccn2Cc2ccco2)cc1 returned GLP1R inv ag inactive and GLP1R cytotox inactive.
Screening COc1ccc(Cn2c(O)c(C=Nc3ccc(O)cc3)c3ccccc3c2=O)cc1 returned GLP1R inv ag 8.9µM, GLP-1R agonist inactive and GLP1R cytotox inactive.
